The structures appear in SMILES notation. Values joined by “and” are separate entries in the source; they are usually repeats but may differ in a detail not shown here. Identical values can stand only once. The whole screen tested about 350,000 compounds, of which about 6,000 (1.7%) were called active. Roughly 5% stayed inconclusive and do not appear here. Rule as the data show it: active = CPE inhibition above about 20% (passing the limit was not always enough); inconclusive = no clear call, values can overlap the other calls; tested in BHK-21 cells. For the sample, actives were picked, then their nearest neighbours and some compounds at random. Some compounds were tested as several samples or in several runs, with calls that do not always agree.

The assay can be described thus: protection of cells from dengue 2 killing – plate reader, single concentration, primary screen (AID 651640).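 Also: 0% = median of neutral control wells and 100% = median of positive control wells.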 The following applies: DENV2-infected cells, cytopathic effect rescue, at 9.99 µM, stronger effect = higher value.
For the compound `COc1ccc(OC)c(Cc2nnc(CCC(=O)NC3CCCC3)o2)c1`, the CPE inhibition is -7.33% (inactive).
The value for `Cc1noc(C)c1NC(=O)N(C)C[C@@H]1Oc2ccc(NC(=O)Nc3ccc4c(c3)OCO4)cc2CC(=O)N([C@H](C)CO)C[C@H]1C` was 9.34% (inactive); that for `O=C(CN1CCOCC1)N1C[C@@H]2N[C@H](C1)C2c1ccc(-c2ccncc2)cc1` (some centres undefined) was -7.01% (inactive); that for `C[C@@H](O)C#Cc1ccc([C@H]2[C@H](CO)N3CCCCN(C(=O)c4ccc(F)cc4)C[C@@H]23)cc1` was 22.8% (active).
Under `Cc1noc(C)c1NC(=O)N(C)C[C@@H]1Oc2cc(C#CCC(C)C)ccc2S(=O)(=O)N([C@H](C)CO)C[C@@H]1C` stands 16.2% (inactive); under `CCOC(=O)[C@H]1[C@H]2COc3cc(OC)ccc3[C@@H]2N2C(=O)CN(Cc3ccc(Cl)cc3)C(=O)[C@@]12C`, -5.6% (inactive).
The value for `COc1ccccc1NC(=O)N[C@H]1CC[C@@H](CC(=O)NCc2ccc(Cl)c(Cl)c2)O[C@H]1CO` was -2.11% (inactive); that for `C[C@H]1CN([C@@H](C)CO)C(=O)c2cccc(NC(=O)Nc3cccc4ccccc34)c2O[C@@H]1CN(C)C(=O)NC1CCCCC1` was 43.8% (active).
Take `C[C@@H]1CN([C@@H](C)CO)C(=O)c2cccc(NS(=O)(=O)c3cccs3)c2O[C@H]1CN(C)Cc1ccncc1`: the CPE inhibition is -4.19% (inactive).
The value for `CCNC[C@@H]1[C@@H](c2ccccc2)[C@@H](CO)N1C(=O)Cc1ccccn1` was -0.972% (inactive).
Turning to `Cc1ccc(S(=O)(=O)N2C[C@]3(O)C[C@@H]4C(=O)N(c5ccccc5)C(=O)[C@@H]4C[C@]3(OC(=O)NC3CC3)C2)cc1`, the CPE inhibition is 0.334% (inactive).
The value for `CC(C)NC(=O)N1C[C@@H]2[C@H](c3ccccc31)[C@@H](CO)N2Cc1ccc(Cl)cc1` was 47.3% (active).
Under `C[C@H](O)C#Cc1ccc2c(c1)O[C@H](CN(C)Cc1ccccn1)[C@@H](C)CN([C@@H](C)CO)S2(=O)=O` stands 3.01% (inactive); under `COc1ccc(-c2ccccc2[C@H]2[C@@H](C#N)N(C(=O)C3CCC3)[C@@H]2CO)cc1`, 3.73% (inactive).
With `COc1cccc(-c2ccc3n(c2=O)C[C@H]2[C@H](CO)[C@@H](C(=O)N4CCCCC4)N(C)[C@@H]32)c1`, the CPE inhibition is 5.67% (inactive).
Regarding `CN1c2ccc(-c3ccccc3)cc2[C@@H]2[C@@H](CCN2C(=O)c2ccccc2F)[C@@H]1CO`, the CPE inhibition was 1.36% (inactive).
Under `CCCC(=O)Nc1ccc2c(c1)C(=O)N(C)[C@H]1CC[C@@H](CC(=O)NCc3ccccc3)O[C@@H]1CO2` stands -7.15% (inactive).
Under `CCC(=O)N1CCC2(CC1)CN(Cc1cccc(OC)c1)[C@@H](CO)c1[nH]c3cc(OC)ccc3c12` stands -4.07% (inactive); under `CCCC#Cc1ccc([C@@H]2[C@H](CO)N3CCCCN(S(=O)(=O)c4ccccc4F)C[C@@H]23)cc1`, -29.1% (inactive); under `CC(C)(C)[C@H]1C=C(C(=O)NCc2ccccc2)O[C@@H](OCc2ccc(CO)cc2)C1`, 51.1% (active) and -3.51% (inactive).
Under `CCS(=O)(=O)N1Cc2cc(C(=O)N(C)C)nc(-c3cccc(-c4ccc(C#N)cc4)c3)c2[C@H]1CCO` stands 20.3% (active); under `C[C@H](O)C#Cc1ccc([C@H]2[C@H](CO)N3CCCCN(C(=O)c4ccc(F)cc4)C[C@@H]23)cc1`, 41.2% (active).
In the case of `O=C(NCc1ccccc1)C1=C[C@H](C2CC2)C[C@H](OCc2ccc(CO)cc2)O1`, the CPE inhibition was -16.3% (inactive) and 0.479% (inactive).
The value for `C[C@@H]1CN([C@H](C)CO)C(=O)c2cc(NC(=O)Nc3ccccc3)ccc2O[C@@H](C)CCCCO[C@@H]1CN(C)Cc1ccncc1` was -2.85% (inactive).
Regarding `CC(C)(C)NC(=O)C(CCc1ccccc1)n1c(=O)c(-c2ccccc2)nc2ccccc21` (centres undefined), the CPE inhibition was 8.63% (inactive).
Under `CCCC(=O)Nc1ccc2c(c1)C(=O)N(C)C[C@H](OC)[C@@H](C)CN(C(C)=O)[C@H](C)CO2` stands 68% (active).
With `C[C@H](NC(=O)C[C@@H]1C[C@@H]2c3cc(NS(=O)(=O)c4ccc(F)cc4)ccc3O[C@@H]2[C@@H](CO)O1)c1ccccc1`, the CPE inhibition is 2.95% (inactive).
Under `CCN1C(=O)N[C@@H](CCc2ccccc2)C(C(=O)OC)=C1C` stands -5.47% (inactive); under `CN1OC[C@@H]2CN(C(=O)c3cccnc3)[C@H](c3ccc(N4CCCCC4)cc3)C[C@@H]21`, 42.6% (active); under `CO[C@@H]1CN(C)C(=O)c2ccc(NS(=O)(=O)c3ccc(Cl)cc3)cc2OC[C@H](C)N(C(=O)NC(C)C)C[C@H]1C`, 9.25% (inactive).
The value for `O=C(C[C@H]1C[C@H]2c3cc(NC(=O)Cc4ccncc4)ccc3O[C@H]2[C@@H](CO)O1)NCc1cccc(F)c1` was -1.57% (inactive); that for `O=C(C[C@H]1C[C@H](C(=O)N2CCOCC2)[C@@]2(CCC3CCCC3)c3[nH]c4ccc(Cl)cc4c3CCN2C1=O)NCc1ccco1` was 88.4% (active); that for `Cc1cccc(C(=O)NC2CCN(CC(=O)Nc3cccc(Cl)c3)CC2)c1` was 39% (active).
Regarding `CCN(CC(=O)NCC(=O)Nc1cccc(C)c1C)Cc1ccccc1`, the CPE inhibition was 61.4% (active).
Under `O=C(O)C1C2C=CC(C2)C1C(=O)NCc1ccccc1` (centres undefined) stands 23.9% (active).
Under `COc1cccc(C(=O)NCCSc2ccc(Br)cc2)c1` stands 14.3% (inactive).
The value for `C[C@H]1CN([C@@H](C)CO)C(=O)Cc2cc(NC(=O)Nc3cccc4ccccc34)ccc2O[C@H]1CN(C)CC1CC1` was 2.69% (inactive).
As for `COCC#Cc1ccc([C@@H]2[C@@H](CO)N3C(=O)CN(C(=O)C4CCCC4)C[C@@H]23)cc1`, the CPE inhibition is -7.7% (inactive).
`CCOC(=O)[C@]12CCC=C1N(Cc1ccco1)C(=O)[C@H](CC(=O)N1CCSCC1)C2`: the CPE inhibition is -4% (inactive).
With `C[C@H]1CN([C@@H](C)CO)C(=O)c2cccc(NC(=O)NC3CCCCC3)c2O[C@H]1CN(C)CC1CCCCC1`, the CPE inhibition is 30.3% (active).
The value for `COc1ccccc1NC(=O)N[C@H]1CC[C@@H](CC(=O)N[C@@H](C)c2ccccc2)O[C@H]1CO` was 3.47% (inactive).
The value for `CCNC(=O)[C@H]1[C@H](CO)[C@H]2Cn3c(cccc3=O)[C@H]2N1C(=O)C1CCCC1` was 3.43% (inactive).
Under `C[C@@H]1CCCCO[C@H](CN(C)C(=O)Nc2ccc3c(c2)OCO3)[C@H](C)CN([C@H](C)CO)C(=O)c2cc(NS(C)(=O)=O)ccc2O1` stands 11.9% (inactive); under `COc1ccc(C#Cc2cnc3c(c2)C(=O)N([C@H](C)CO)C[C@H](C)[C@@H](CN(C)C)O3)cc1`, 19.9% (inactive); under `COCC(=O)N(C)C[C@H]1Oc2cc(C#CC(C)C)ccc2S(=O)(=O)N([C@H](C)CO)C[C@@H]1C`, -1.85% (inactive).
For `CO[C@H](CN(C)S(=O)(=O)c1ccc(Cl)cc1)[C@@H](C)CN(Cc1ccccc1Cl)[C@H](C)CO`, the CPE inhibition is 2.31% (inactive).
Under `O=S(=O)(Cc1ccccc1)N1CCCCN2[C@@H](CO)[C@H](c3ccc(-c4ccccc4)cc3)[C@@H]2C1` stands 59% (active).
Turning to `C[C@@H]1CCCCO[C@H](CN(C)C(=O)NC2CCCCC2)[C@H](C)CN([C@@H](C)CO)C(=O)c2cc(NC(=O)C3CCCCC3)ccc2O1`, the CPE inhibition was -2.82% (inactive).
Under `COc1ccc(S(=O)(=O)Nc2cccc3c2O[C@@H](CN(C)C(=O)Nc2cccc4ccccc24)[C@H](C)CN([C@@H](C)CO)C3=O)cc1` stands -9.92% (inactive); under `COc1ccc(NC(=O)N(C)C[C@@H]2OCCCC[C@@H](C)Oc3ccc(NS(=O)(=O)c4ccc(Cl)cc4)cc3C(=O)N([C@H](C)CO)C[C@H]2C)cc1`, 37.6% (active); under `CC(=O)N1[C@H](CN(CC2CCC2)C(=O)CN(C)C)[C@@H](c2ccccc2)[C@@H]1CO`, -6.71% (inactive).
The value for `CN1OC[C@@H]2CN(C(=O)C(C)(C)C)[C@H](c3ccc(-n4ccnc4)cc3)C[C@@H]21` was -4.59% (inactive).
Under `O=C(NC1CCCC1)[C@H]1[C@H](CO)[C@H]2Cn3c(cccc3=O)[C@H]2N1C(=O)NC1CCCC1` stands 1.25% (inactive); under `CO[C@H]1CN(C)C(=O)c2ccc(NC(=O)C3CC3)cc2OC[C@H](C)N(CCc2ccccc2)C[C@@H]1C`, 4.92% (inactive); under `NC(=O)C1CCN(C(=O)COc2ccc3c4c(c(=O)oc3c2)CCC4)CC1`, 68.3% (active).
`O=C(c1ccncc1)N1CC(=O)N2[C@H](CO)[C@@H](c3ccc(-c4cccnc4)cc3)[C@H]2C1`: the CPE inhibition was -6.23% (inactive).
`O=C(NCCc1c[nH]c2ccccc12)c1cccc(Br)c1`: the CPE inhibition was 0.922% (inactive).
The value for `CCNC(=O)[C@H]1[C@H](CO)[C@H]2Cn3c(cccc3=O)[C@@H]1N2Cc1cc(F)ccc1F` was -7.97% (inactive); that for `COCC(=O)N1CCCCN2[C@H](CO)[C@H](c3ccc(-c4ccc(OC)cc4)cc3)[C@H]2C1` was -1.33% (inactive); that for `O=C(CSc1ncnc2sccc12)N1CCN(C(=O)c2cccs2)CC1` was 2.68% (inactive).
Under `C[C@H](CO)N1C[C@H](C)[C@H](CN(C)Cc2ccccc2)OCCCC[C@H](C)Oc2ccc(NC(=O)c3ccccc3)cc2C1=O` stands -7.82% (inactive).
Under `O=C(N[C@@H]1CC[C@@H](CCn2cc(-c3ccccn3)nn2)O[C@@H]1CO)c1ccccc1` stands -2.85% (inactive); under `CC(C)c1cn(CC[C@@H]2CC[C@@H](NC(=O)C3CCC3)[C@@H](CO)O2)nn1`, -3.48% (inactive); under `COCC(=O)N1CCCCN2[C@H](CO)[C@@H](c3ccc(-c4ccc(OC)cc4)cc3)[C@@H]2C1`, -7.09% (inactive).
Take `N#C[C@H]1N[C@H](CO)[C@H]1c1ccc(-c2cccc(F)c2)cc1`: the CPE inhibition is 3.16% (inactive).
The value for `CCC(=O)N1CCCCN2[C@H](CO)[C@@H](c3ccc(-c4cccnc4)cc3)[C@H]2C1` was -0.425% (inactive); that for `COc1ccc(CCNC(=S)N2CCN(S(=O)(=O)c3ccc(Cl)cc3)CC2)cc1` was 0.363% (inactive); that for `CC(C)NC(=O)N(C)C[C@H]1Oc2ccc(N(C)C)cc2C(=O)N([C@@H](C)CO)C[C@H]1C` was -2.75% (inactive).
Under `C[C@@H]1CN([C@@H](C)CO)C(=O)c2cc(-c3cncnc3)cnc2O[C@@H]1CN(C)Cc1ccncc1` stands 15% (inactive).

Source of the values: PubChem BioAssay AID651640 (Broad Institute, 2012).
